Source: PubChem
esBAF inh: Bmi1 luciferase reporter increase in mESCs, primary screen, esBAF inhibitor project, mouse ES cells, Bmi1 luciferase knock-in, single point; 24 h; 100% = twice the neutral-well signal; reporter increase, % at 12.5 µM; 350,000 tested, 2% active; AID 602393, 2012; in the data active = activation above about 40%; inconclusive = no clear call, values can overlap the other calls;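 note: 0% = median of the plate's neutral control wells and 100% = double that signal; a rise in the Bmi1 reporter signal indicates esBAF inhibition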
Wnt act: Wnt/beta-catenin pathway activators, primary screen, cell-based, plate reader, single point; Wnt/beta-catenin reporter cell assay, activator; 300,000 tested, 1.2% active; activation, % at 9.35 µM; AID 743398, 2014; in the data active = activation above about 30%, passing the limit was not always enough; inconclusive = no clear call, values can overlap the other calls;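 note: 0% = neutral control wells and 100% = positive control wells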
AHR act: AHR activators, primary screen, cell-based, luminescence, luciferase reporter, human | Aryl hydrocarbon receptor (Homo sapiens), P35869 | AHR-responsive luciferase reporter cells | activation, % at 5 µM | 320,000 tested, 2.5% active | AID 2796, 2010; in the data active = activation above about 47%;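 note: 0% = vehicle wells and 100% = reference agonist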
Target sequence (P35869 whole entry, looked up): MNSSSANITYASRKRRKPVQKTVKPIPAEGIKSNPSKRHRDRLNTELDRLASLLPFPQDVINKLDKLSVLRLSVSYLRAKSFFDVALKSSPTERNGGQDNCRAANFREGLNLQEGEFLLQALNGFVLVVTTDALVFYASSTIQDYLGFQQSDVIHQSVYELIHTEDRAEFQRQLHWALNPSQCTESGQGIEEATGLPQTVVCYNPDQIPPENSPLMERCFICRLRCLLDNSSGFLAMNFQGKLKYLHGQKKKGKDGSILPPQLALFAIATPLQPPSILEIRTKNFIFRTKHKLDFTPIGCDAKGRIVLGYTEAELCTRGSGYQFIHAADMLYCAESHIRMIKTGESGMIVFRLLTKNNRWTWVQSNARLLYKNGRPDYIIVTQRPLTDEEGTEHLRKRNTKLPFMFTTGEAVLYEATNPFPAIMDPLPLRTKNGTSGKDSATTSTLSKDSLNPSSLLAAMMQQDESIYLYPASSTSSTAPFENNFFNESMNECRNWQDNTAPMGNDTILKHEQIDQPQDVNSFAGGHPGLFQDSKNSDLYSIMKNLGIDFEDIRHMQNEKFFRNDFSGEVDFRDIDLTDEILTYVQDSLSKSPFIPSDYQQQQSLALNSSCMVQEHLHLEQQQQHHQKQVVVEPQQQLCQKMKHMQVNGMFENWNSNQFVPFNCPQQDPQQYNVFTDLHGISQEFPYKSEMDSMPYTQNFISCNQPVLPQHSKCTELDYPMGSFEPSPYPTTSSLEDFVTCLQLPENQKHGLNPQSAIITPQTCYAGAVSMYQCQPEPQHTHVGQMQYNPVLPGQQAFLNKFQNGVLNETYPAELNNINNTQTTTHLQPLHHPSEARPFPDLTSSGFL
FXN GAA850 act: FXN promoter activators, primary screen, cell-based, luciferase luminescence, HEK293 lucGAA850; HEK293 lucGAA850 FXN promoter luciferase reporter, 24 h; percent of 10 µM SAHA response; activation, % at 6 µM; 360,000 tested, 0.56% active; AID 540364, 2011;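 active = activation above the average of all compounds screened plus 3 SD, cutoff fixed separately per campaign, cut at about 7.5% in these data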;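 note: 0% = DMSO wells and 100% = 10 µM SAHA wells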
MITF act: activators of MITF-driven TRPM1 promoter reporter, primary screen, cell-based, SK-MEL-5, luciferase, single point | SK-MEL-5 TRPM1-promoter luciferase, 24 h; % of positive control, neutral wells = 0 | activation, % at 12.5 µM | 300,000 tested, 0.75% active | AID 588334, 2011;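 active = mean activation of at least 80% with every replicate also reaching 80%; inconclusive = mean reaches 80% but some replicate falls short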;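 note: 0% = neutral control wells and 100% = parthenolide positive control wells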
GAA30 FXN cntr: GAA30 FXN promoter activators, confirmation, counter-screen for GAA850 frataxin promoter activator project, cell-based, luminescence, HEK293, lucGAA30, triplicate. shares compounds with FXN GAA850 act. HEK293 lucGAA30 FXN promoter luciferase, 24 h; DMSO = 0%, 5 µM ipriflavone = 100%. activation, % at 6 µM. 1,900 tested, 66% active;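 active = mean activation above the mean of solvent-only control wells plus 3 SD, cut at about 22% in these data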;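 note: counterscreen of GAA850 promoter hits where activity marks nonselective or luminescence artifacts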
GAA850 confirm: FXN GAA850 promoter activators in reporter cells, confirmation, cell-based, luminescence, HEK293 lucGAA850, triplicate; shares compounds with FXN GAA850 act; HEK293 lucGAA850 FXN promoter luciferase reporter, 24 h; 100% = activation by SAHA; activation, % at 6 µM; 1,900 tested, 86% active;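 active = mean activation above a set limit taken from the primary screen, cut at about 8% in these data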;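 note: 0% = DMSO wells and 100% = 10 µM SAHA wells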
Starred values were filed as active, the others as inactive; ? = inconclusive; . = not tested or not shown. An excerpt weighted towards active compounds, which were near 4.2% of everything screened.

SMILES	esBAF inh	Wnt act	AHR act	FXN GAA850 act	MITF act	GAA30 FXN cntr	GAA850 confirm
CN1CCN(C(=O)[C@@H]2[C@@H](CO)[C@@H]3Cn4c(cccc4=O)[C@H]2N3S(=O)(=O)c2ccccc2F)CC1	0	.	.	.	.	.	.
CCC(=O)Nc1cccc(NC(=S)NC(=O)c2ccc(C)cc2)c1	96*	-8	24	8.2*	47	107*	34*
CC(C)c1cn(CC[C@H]2CC[C@@H](NS(=O)(=O)Cc3ccccc3)[C@@H](CO)O2)nn1	1	.	.	.	.	.	.
O=C(Nc1cccc(-c2nc3cccnc3s2)c1)c1cccnc1Cl	18	12	45	4	28	.	.
CCCNC(=O)N1C[C@@H](O)COC[C@@H]2O[C@@H](CC(=O)N[C@@H]3CCN(Cc4ccccc4)C3)CC[C@H]21	-1	.	.	.	.	.	.
O=c1oc(-c2ccc(O)c(O)c2)cc2cccc(O)c12	64*	3	22	13*	35	129*	46*
C[C@H](CO)N1C[C@H](C)[C@@H](CN(C)S(=O)(=O)c2ccc(C#N)cc2)OCc2ccccc2-c2c(n(C)c3ccccc23)C1=O	6	.	.	.	.	.	.
CNC[C@@H]1Oc2ccc(NS(=O)(=O)c3cn(C)cn3)cc2CC(=O)N([C@H](C)CO)C[C@@H]1C	-2	.	.	.	.	.	.
O=C(NCc1cccs1)c1cc(-c2ccc(O)cc2)on1	?	37*	5	8.9*	58	103*	32*
C[C@H]1CN([C@@H](C)CO)C(=O)c2cc(C#CCN(C)C)cnc2O[C@H]1CN(C)C(=O)Nc1ccccc1F	-10	.	.	.	.	.	.
Cc1cccc(N2C(=O)N3[C@H](c4ccc(Br)cc4)[C@@H]4C(=O)N(C(C)(C)C)C(=O)[C@@H]4[C@]3(C)C2=O)c1	3	1	2	14*	-5	28*	16*
CN=C1S/C(=C\c2ccc(O)c(OC)c2)C(=O)N1C	.	52*	-1	9.9*	.	113*	35*
C[C@@H]1CCCCO[C@@H](CN(C)C(=O)Nc2ccccc2)[C@H](C)CN([C@H](C)CO)C(=O)c2cc(NC(=O)c3ccccc3)ccc2O1	8	.	.	.	.	.	.
CO[C@H]1CN(C)C(=O)c2cc(NC(=O)Nc3cccc(F)c3)ccc2OC[C@@H](C)N(C(=O)C2CC2)C[C@H]1C	-1	.	.	.	.	.	.
Cc1ccc(S(=O)(=O)N2CCN(C(=O)c3ccccn3)CC2)c(C)c1	.	-3	1	2	-17	.	.
Cc1noc(C)c1NC(=O)Nc1ccc2c(c1)C(=O)N([C@@H](C)CO)C[C@@H](C)[C@H](CN(C)Cc1ccc(C(=O)O)cc1)OCCCC[C@H](C)O2	0	.	.	.	.	.	.
CCC(=O)N(C)C[C@@H]1Oc2ncc(-c3ccccc3C)cc2C(=O)N([C@H](C)CO)C[C@H]1C	-4	.	.	.	.	.	.
Oc1ccc(/C=N/N=C/c2ccc(O)c(O)c2)cc1O	-2	3	0	8.2*	.	33*	16*
Cc1ccnc(SCc2nc3ccccc3s2)n1	.	.	18	8.3*	39	104*	31*
N#Cc1nc(COc2ccccc2F)oc1N1CCCCCC1	35	11	36	9.6*	49	47*	24*
COc1cccc(OCCNc2cc(N3CCOCC3)ccc2[N+](=O)[O-])c1	.	.	35	10*	31	67*	31*
COC(=O)c1c(-c2ccc(F)cc2)csc1NC(=O)c1ccco1	.	.	-1	9.6*	118*	91*	38*
CCOC(=O)c1sc(-c2ccc(Br)cc2)cc1N	34	?	-9	16*	114*	117*	43*
O=C(NC1=NN(c2ccccc2)CC1)Nc1ccccc1F	.	?	2	8.5*	27	46*	18*
